The campaign covered roughly 5,500 compounds. About 2,000 (36%) were called active. About 18% were inconclusive and are not listed. The list shows a part of the results. Unmarked numbers belong to inactive results. Cut-off read from the data, not from the text of the source: active = normalized growth mostly below about 0.91 (no sharp cut-off); inconclusive = no clear call, values can overlap the other calls; inactive = mostly above about 0.92.
Experiment: chemical genetic growth profiling, strain panel (AID 1159580);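 note: tested at 20 µM; growth read once vehicle control cultures reached saturation at 30 °C; 1 = growth at the plate median or of vehicle wells; lower values mean less growth of the strain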
Conditions: S. cerevisiae deletion strains, growth OD

C=CCCCCCCCCCCCC(O)CC(O)CO (centres undefined)
normalized growth (locus YAL013W, strain DEP1, hits give low values): 0.952 | normalized growth (locus YAL021C, strain ccr4, hits give low values): 0.987 | normalized growth (locus YAL026C, strain drs2, hits give low values): 1.01 | normalized growth (locus YAL030W, strain snc1, hits give low values): 1 | normalized growth (locus YBL061C, strain skt5, hits give low values): 1 | normalized growth (locus YBR009C, strain hhf1, hits give low values): 1 | normalized growth (locus YBR021W, strain FUR4, hits give low values): 0.751 (active) | normalized growth (locus YBR023C, strain chs3, hits give low values): 1 | normalized growth (locus YBR171W, strain sec66, hits give low values): 0.986 | normalized growth (locus YBR229C, strain ROT2, hits give low values): 0.974 | normalized growth (locus YBR231C, strain swc5, hits give low values): 0.997 | normalized growth (locus YBR279W, strain paf1, hits give low values): 0.981 | normalized growth (locus YCL011C, strain gbp2, hits give low values): 0.992 | normalized growth (locus YCL016C, strain dcc1, hits give low values): 0.987 | normalized growth (locus YCL029C, strain bik1, hits give low values): 0.968 | normalized growth (locus YCL061C, strain MRC1, hits give low values): 0.985 | normalized growth (locus YCL069W, strain vba3, hits give low values): 0.991 | normalized growth (locus YCR088W, strain abp1, hits give low values): 0.99 | normalized growth (locus YDL005C, strain med2, hits give low values): 0.987 | normalized growth (locus YDL035C, strain GPR1, hits give low values): 0.822 (active) | normalized growth (locus YDL040C, strain nat1, hits give low values): 0.998 | normalized growth (locus YDL074C, strain BRE1, hits give low values): 0.82 | normalized growth (locus YDL101C, strain DUN1, hits give low values): 0.949 | normalized growth (locus YDL134C, strain PPH21, hits give low values): 0.951 | normalized growth (locus YDL185W, strain tfp1, hits give low values): 0.989 | normalized growth (locus YDL192W, strain arf1, hits give low values): 0.921 | normalized growth (locus YDR001C, strain nth1, hits give low values): 0.987 | normalized growth (locus YDR069C, strain doa4, hits give low values): 1.01 | normalized growth (locus YDR101C, strain arx1, hits give low values): 0.899 (active) | normalized growth (locus YDR137W, strain rgp1, hits give low values): 1.01 | normalized growth (locus YDR150W, strain NUM1, hits give low values): 0.992 | normalized growth (locus YDR159W, strain sac3, hits give low values): 0.99 | normalized growth (locus YDR162C, strain NBP2, hits give low values): 0.948 | normalized growth (locus YDR195W, strain ref2): 1.01 | normalized growth (locus YDR297W, strain sur2, hits give low values): 0.996 | normalized growth (locus YDR318W, strain mcm21, hits give low values): 0.872 (active) | normalized growth (locus YDR334W, strain swr1, hits give low values): 1 | normalized growth (locus YDR335W, strain msn5, hits give low values): 0.998 | normalized growth (locus YDR388W, hits give low values): 0.98 | normalized growth (locus YDR392W, strain spt3, hits give low values): 0.918 | normalized growth (locus YDR502C, strain sam2, hits give low values): 0.912 (active) | normalized growth (locus YEL003W, strain gim4, hits give low values): 0.993 | normalized growth (locus YEL037C, strain rad23, hits give low values): 1.01 | normalized growth (locus YEL061C, strain CIN8 (second series), hits give low values): 0.994 | normalized growth (locus YEL061C, strain CIN8, hits give low values): 0.962 | normalized growth (locus YER015W, strain faa2, hits give low values): 0.99 | normalized growth (locus YER016W, strain bim1, hits give low values): 0.997 | normalized growth (locus YER110C, hits give low values): 0.969 | normalized growth (locus YER111C, strain swi4, hits give low values): 0.991 | normalized growth (locus YER155C, strain BEM2 (second series), hits give low values): 0.986 | normalized growth (locus YER155C, strain BEM2, hits give low values): 0.97 | normalized growth (locus YER167W, strain BCK2, hits give low values): 0.872 (active) | normalized growth (locus YFR010W, strain ubp6, hits give low values): 1 | normalized growth (locus YGL078C, strain dbp3, hits give low values): 0.967 | normalized growth (locus YGL086W, strain mad1, hits give low values): 0.875 (active) | normalized growth (locus YGL167C, strain pmr1, hits give low values): 0.998 | normalized growth (locus YGL173C, strain kem1, hits give low values): 0.996 | normalized growth (locus YGL227W, strain vid30, hits give low values): 0.981 | normalized growth (locus YGL240W, strain doc1, hits give low values): 0.993 | normalized growth (locus YGL248W, strain PDE1, hits give low values): 0.927 | normalized growth (locus YGL253W, strain hxk2, hits give low values): 1 | normalized growth (locus YGR078C, strain PAC10, hits give low values): 0.832 (active) | normalized growth (locus YGR135W, strain pre9, hits give low values): 0.887 (active) | normalized growth (locus YGR229C, strain SMI1, hits give low values): 0.947 | normalized growth (locus YGR252W, strain gcn5, hits give low values): 0.785 | normalized growth (locus YHR013C, strain ard1, hits give low values): 0.966 | normalized growth (locus YHR027C, strain rpn1, hits give low values): 0.995 | normalized growth (locus YHR030C, strain SLT2, hits give low values): 0.974 | normalized growth (locus YHR079C, strain IRE1 (second series), hits give low values): 0.883 (active) | normalized growth (locus YHR094C, strain hxt1, hits give low values): 0.985 | normalized growth (locus YHR129C, strain ARP1, hits give low values): 0.903 (active) | normalized growth (locus YHR142W, strain chs7, hits give low values): 1.01 | normalized growth (locus YHR200W, strain rpn10, hits give low values): 0.961 | normalized growth (locus YIL066C, strain RNR3, hits give low values): 0.784 (active) | normalized growth (locus YIL073C, strain SPO22, hits give low values): 0.992 | normalized growth (locus YIL125W, strain kgd1, hits give low values): 0.977 | normalized growth (locus YIR030C, strain dcg1, hits give low values): 0.942 | normalized growth (locus YJL092W, strain hpr5, hits give low values): 0.992 | normalized growth (locus YJL095W, strain BCK1 (second series), hits give low values): 0.99 | normalized growth (locus YJL095W, strain BCK1, hits give low values): 0.937 | normalized growth (locus YJL115W, strain asf1, hits give low values): 0.993 | normalized growth (locus YJL129C, strain trk1, hits give low values): 0.985 | normalized growth (locus YJL134W, strain LCB3, hits give low values): 0.995 | normalized growth (locus YJL154C, strain vps35, hits give low values): 0.987 | normalized growth (locus YJL164C, strain tpk1, hits give low values): 0.997 | normalized growth (locus YJL166W, strain qcr8, hits give low values): 0.99 | normalized growth (locus YJL168C, strain set2, hits give low values): 0.974 | normalized growth (locus YJL187C, strain SWE1 (second series), hits give low values): 0.913 | normalized growth (locus YJL187C, strain SWE1, hits give low values): 0.996

Reference: PubChem BioAssay AID1159580 (chemical genetic matrix, 2015)
